# Test results from PubChem BioAssay (NCI).
# The panel holds about 83,000 compounds, 20% with a hit somewhere; the sample as a whole holds those more often.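 48-hour exposure, single concentration, 96-well plates; percent growth endpoint where 0 means no net growth. Active: below 10.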 Unmarked numbers belong to inactive results. Activity calls are given as the source filed them.
# Test system: RPMI-8226 leukemia
# Assay: NCI-60 one-dose screen, 48 h (100 = growth as untreated, 0 = no growth, -100 = all killed)
# Details: 10 µM
row,SMILES,growth
1,NS(=O)(=O)Oc1ccc(NC(=O)C2CCCCCC2)cc1,102%
2,O=C(CSc1nnc(-c2cccnc2SCc2ccccc2)o1)Nc1nc(Cl)cc(Cl)n1,100%
3,O=C1/C=C/[C@@H](O)[C@@H]2C[C@@H](O)C[C@H]2/C=C/CCC[C@H](CCc2ccc(NC(=S)Nc3ccc4c(c3)C(=O)OC43c4ccc(O)cc4Oc4cc(O)ccc43)cc2)O1,12.3%
4,O=C(CCl)Nc1ccc(Cc2ccc(NC(=O)CCl)cc2)cc1,-32.9% (active)
5,Cc1cc(Cl)ccc1Nc1nc(C(F)(F)F)ccc1C(=O)N/N=C/c1c(Cl)cccc1Cl,-15.1% (active)
6,COc1ccc2c(c1)C(=O)/C(=C/c1ccc([N+](=O)[O-])o1)O2,-3.06% (active)
7,S=C(SSC(=S)N(c1ccccc1)c1ccccc1)N(c1ccccc1)c1ccccc1,97.1%
8,CC(C)=CCC/C(C)=C/CC/C(C)=C/CC/C=C(\C)CC/C=C(\C)CCC(=O)Nc1ccn(C2OC(CO)C(O)C2(F)F)c(=O)n1 (stereo not given),32.1%
9,c1ccc(/C(=N\Nc2ccc3ccccc3n2)c2ccccn2)cc1,9.21% (active)
10,c1ccc(CSc2ncccc2-c2nnc(SCCN3CCOCC3)o2)cc1,104%
11,CN(C)c1ncnc2c1nnn2C1OC(CO)C(O)C1O (stereo not given),-4.55% (active)
12,COc1ccccc1/C=N\N/C(N)=N\N=C\c1ccccc1OC,1.89% (active)
13,COc1cc(/C=C/c2cc(/C=C/c3ccc(O)c(OC)c3)nc(N)n2)ccc1O,2.88% (active)
14,O=C(/C=C/c1cccc(B(O)O)c1)c1cccc(B(O)O)c1,48.2%
15,CN(C)CCC1(c2ccccc2)CCN(C)C1=O (stereo not given),108%
16,COc1ccc(/C=C/c2nnc(/C=C/c3ccc(OC)c(OC)c3)o2)cc1OC,34%
17,CN(C)c1ccc(/C=N/NC(=O)c2ccccc2Nc2cccc(C(F)(F)F)c2)cc1,76.8%
18,CN(C)CCOc1ccc(-c2nc3sccn3c2-c2ccnc(S(C)(=O)=O)n2)cc1,89.6%
19,COc1ccc(CCN2CCC(Nc3nc4ccccc4n3Cc3ccc(F)cc3)CC2)cc1,-20.2% (active)
20,O=C(CN(C1CCCCC1)C1CCCCC1)Nc1ccc(S(=O)(=O)c2ccc(NC(=O)CN(C3CCCCC3)C3CCCCC3)cc2)cc1,-66.9% (active)

row,SMILES,growth
1,COc1ccc2nc(-c3ccc(Cl)cc3)cc(-c3nnc(SC/C(=N\O)c4ccccc4)n3-c3ccccc3)c2c1,59.7%
2,Cc1cc(CSc2ccccc2C(=O)N2CC=C(c3ccccc3)CC2)on1,84.9%
3,CCOC(=O)c1cc(C(=O)c2cc(OC)c(OC)c(OC)c2)n2nc(C)ccc12,18%
4,O=C(O)c1ccc(-n2cc(CNc3ccc(Cl)cc3)c(-c3ccccc3)n2)cc1,89.1%
5,CNC(=O)c1cc(Oc2ccc3c(c2)sc2nc(-c4ccc(N)cc4)cn23)ccn1,40.5%
6,Nc1ccc(CC[C@H]2CCC/C=C/[C@@H]3C[C@H](O)C[C@H]3[C@H](O)/C=C/C(=O)O2)cc1,-4.05% (active)
7,CNC(=O)c1cn(C2CC2)c2cc(N3CCN(C(=O)c4cc(OC)c(OC)c(OC)c4)CC3)c(F)cc2c1=O,97.6%
8,CN1CCN(C2=Nc3ccccc3Oc3ccc(Cl)cc32)CC1,99.5%
9,COc1ccc(Cc2cnc(N)nc2N)cc1OC,102%
10,COc1ccc(C(c2ccc(OCCN(C)C)cc2)c2cc3ccccc3c3ccccc23)cc1 (stereo not given),13.2%
11,O=C(N/N=C/c1ccc(Cl)cc1)c1ccccc1Nc1cccc(C(F)(F)F)c1,82%
12,CC(=O)O[C@@]12CO[C@@H]1C[C@H](O)[C@@]1(C)C(=O)[C@H](O)C3=C(C)[C@@H](OC(=O)[C@H](O)[C@@H](NC(=O)OC(C)(C)C)c4ccccc4)C[C@@](O)([C@@H](OC(=O)c4ccccc4)C12)C3(C)C (stereo not given in full),25.4%
13,CS(=O)(=O)c1nccc(-c2c(-c3cccc(OCCc4ccccc4)c3)nc3sccn23)n1,96.9%
14,C(=N\Nc1ncnc2sc3c(c12)CCNC3)/c1cccc2ccccc12,-30.1% (active)
15,CNS(=O)(=O)Oc1ccc(-c2sc3cc(OS(=O)(=O)NC)ccc3c2C(=O)c2ccc(OCCN3CCCCC3)cc2)cc1,35.9%
16,CCCCC/C=C/C/C=C/CCCCCCCC1=NC(C)(C)CN1C(C)C,-35.7% (active)
17,C#C[C@]1(O)CCC2C3CCc4cc(OC5CCCC5)ccc4C3CC[C@@]21C (stereo not given in full),80.4%
18,O=C(N/N=C/c1c(Cl)cccc1Cl)c1ccccc1Nc1cccc(C(F)(F)F)c1,82.5%
19,COc1cccc(-c2nc3sccn3c2-c2cccc(S(C)(=O)=O)c2)c1,95.9%
20,CC(=O)Nc1ccc(S(=O)(=O)c2ccnc3cc(Cl)ccc23)cc1,72.1%
